From PubChem BioAssay (NCI)
About 79,000 compounds went through this panel and 15% of them were active in at least one assay; those are over-represented in the sample as a whole. Activity calls are given as the source filed them. Rule as the data show it: active = growth inhibition above about 70%; inactive = the rest.

Columns and labels:
[1] = NCI Yeast Anticancer Drug Screen. Data for the rad50 strain (AID 155);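 also: 0% = growth of vehicle-only cultures of the same strain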; details: S. cerevisiae rad50 strain growth inhibition; at 50.0 µM; hits give high values
Outline: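 A DNA repair-deficient yeast mutant serves as the test organism; compound-induced growth inhibition is calculated against vehicle-treated cells.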

[2] = NCI Yeast Anticancer Drug Screen. Data for the mec2-1 strain (AID 157); details: S. cerevisiae mec2-1 strain, at 50.0 µM, hits give high values
Outline: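 Cells of the genetically defined mec2-1 yeast strain are incubated with test compound. Inhibition of growth is calculated against vehicle-treated controls.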

[3] = NCI Yeast Anticancer Drug Screen. Data for the sgs1 mgt1 strain (AID 161);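 also: 0% = growth of cultures given vehicle only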; details: S. cerevisiae sgs1 mgt1 strain, at 50.0 µM, hits give high values
Outline: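 Read-out: growth inhibition vs vehicle controls. Cells: mutant yeast strain deficient in DNA damage repair.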

[4] = NCI Yeast Anticancer Drug Screen. Data for the cln2 rad14 strain (AID 165);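 also: 0% = growth equal to vehicle treated cultures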; details: S. cerevisiae cln2 rad14 strain, at 50.0 µM, hits give high values
Outline: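 The screen exposed genetically defined yeast (cln2 rad14) to test compounds and scored growth inhibition relative to vehicle-treated controls.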

[5] = NCI Yeast Anticancer Drug Screen. Data for the bub3 strain (AID 167); details: S. cerevisiae bub3 mutant strain, at 50.0 µM, hits give high values
Outline: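 Inhibition values come from growth of compound-treated mutant yeast normalised to vehicle-treated controls.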

[6] = NCI Yeast Anticancer Drug Screen. Data for the mlh1 rad18 strain (AID 175); details: S. cerevisiae mlh1 rad18 strain growth inhibition; at 50.0 µM; hits give high values
Outline: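 Compound-treated yeast growth, normalised to vehicle controls. Strain bears defined DNA repair mutations.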

Measured: growth inhibition

N#CC(OC(=O)c1cccc(C(=O)OC(C#N)(C(F)(F)F)C(F)(F)F)c1Sc1ccccc1)(C(F)(F)F)C(F)(F)F
inactive: [1] 27% | [2] 13.8% | [3] -10.1% | [4] -7.8% | [5] 7.55% | [6] -1.3%

Brc1cncc(Br)c1
inactive: [1] 31.9% | [2] -9.35% | [3] -13.3% | [4] -2.1% | [5] -12.2% | [6] 1.4%

COC(=O)C1=CC2C(C1)C1CC2C(OC(C)=O)C1N(C)C (configuration not stated)
inactive: [1] 15.8% | [2] 6% | [3] -0.55% | [4] -31.8% | [5] 6.35% | [6] 17.4%

O=C1C(=O)c2ccccc2C(O)=C1CN(CCO)CCO
inactive: [1] 10.8% | [2] 19.8% | [3] 24.2% | [4] -8.25% | [5] 23.4% | [6] 26.2%

CC(C)(C)OC(=O)N1CC(C)(C)N2C(=O)C3(CCCO3)C12 (configuration not stated)
inactive: [1] -4.3% | [2] -9.85% | [3] -7.15% | [4] -0.4% | [5] -16.6% | [6] 5.65%

Nc1ncc2c(n1)-c1ccccc1OC2N1CCOCC1 (configuration not stated)
inactive: [1] 28% | [2] 2.15% | [3] -0.45% | [4] 2% | [5] -22.6% | [6] -7.8%

O=[N+]([O-])c1cc2c3c(cccc3c1O)CC2
inactive: [1] -18.1% | [2] -8.9% | [3] -4% | [4] -9.85% | [5] 4.45% | [6] 24%

CC(CC(C(=O)Nc1ccccc1)(c1ccccc1)c1ccccc1)N(C)C (configuration not stated)
inactive: [1] -0.2% | [2] -18.2% | [3] 3.55% | [4] -2.15% | [5] -5.1% | [6] 6.2%

CC(C)CC(F)(C(N)=O)C(N)=O
inactive: [1] -4.6% | [2] -4.15% | [3] -3.4% | [4] -3.05% | [5] -5.65% | [6] -4.2%

N#[N+]c1ccc(Nc2ccccc2)cc1
inactive: [1] -8.2% | [2] 9.55% | [3] -20.1% | [4] 12.3% | [5] -10.8% | [6] -4.25%

COC(=O)C1CC(=O)N(C)c2sc(C)c(C)c2C1=O (configuration not stated)
inactive: [4] 36.5%
active: [1] 83.9% | [2] 94.5% | [3] 89% | [5] 87.7% | [6] 95.7%

CC1CCC(O)(C(C)(C(=O)O)c2ccccc2)CC1 (configuration not stated)
inactive: [1] -19.7% | [2] -16.8% | [3] -5.65% | [4] -35.6% | [5] -54.8% | [6] -8.45%

Clc1ccccc1C1Nc2ccccc2S1 (configuration not stated)
inactive: [1] 39.7% | [2] 17.6% | [3] 48.2% | [4] -7.75% | [5] 13.3% | [6] 38.2%

O=C(Nc1ccccc1)c1cc2cc(N=Nc3ccc(Br)cc3)ccc2oc1=O
inactive: [1] 4.2% | [2] -4.7% | [3] -0.4% | [4] 16.1% | [5] -17.1% | [6] -13.1%

Cn1cnc([N+](=O)[O-])c1/N=C/c1ccccc1
inactive: [1] 0.1% | [2] 2.95% | [3] -3.95% | [4] -41.3% | [5] -28.5% | [6] -6.5%

CCC(CO)c1ccccc1 (configuration not stated)
inactive: [1] -3.6% | [2] -17.7% | [3] -3.1% | [4] -25.4% | [5] -3.1% | [6] -12.1%

CC(=O)OC1CC2CC1C1C=CCC21 (configuration not stated)
inactive: [1] 10.3% | [2] 3.75% | [3] 19.8% | [4] 11.3% | [5] 6.5% | [6] 0.65%

CC(C)Nc1nc(N)nc2nc(-c3ccc(Cl)cc3)c(-c3ccc(Cl)cc3)nc12
inactive: [1] -8.7% | [2] -2.5% | [3] -6.85% | [4] -17.4% | [5] 8% | [6] 8%

CSC1C(=O)Nc2ccc([N+](=O)[O-])cc21 (configuration not stated)
inactive: [1] -11.6% | [2] -12.7% | [3] 0.45% | [4] -19.3% | [5] -39.7% | [6] -0.8%

CC(=O)OCCC1CC2c3[nH]c4ccccc4c3CCN2C1=O (configuration not stated)
inactive: [1] -3.85% | [2] -7% | [3] 15.9% | [4] 0.85% | [5] 10.7% | [6] -22.1%

O=C(O)CCSc1ccccc1
inactive: [1] 25.2% | [2] -23.4% | [3] -13.8% | [4] -73% | [5] -3.45% | [6] 20.1%

COc1ccc(C(=O)/C=C/c2ccncc2)cc1OC
inactive: [1] 41.8% | [2] 38.4% | [3] 51.5% | [4] 5.55% | [5] 32.5% | [6] 36.9%

CC1SC2(C(=O)Nc3ccccc32)N(c2ccc(Cl)cc2)C1=O (configuration not stated)
inactive: [1] 21.6% | [2] 10.3% | [3] -12.4% | [4] 23.9% | [5] 60.5% | [6] 10.7%

CCOC(=O)C(CC(c1ccc2c(c1)OCO2)C(C(=O)N(C(C)C)C(C)C)[N+](=O)[O-])C(=O)OCC (configuration not stated)
inactive: [1] 54.9% | [2] 21.4% | [3] 60.5% | [4] 16.2% | [5] 11.8% | [6] 26.4%

COc1ccc(CCNCCCC2c3ccccc3-c3ccccc32)cc1OC
inactive: [1] 28.8% | [2] -3.4% | [3] 6.55% | [4] 12.5% | [5] -19.1% | [6] -34.1%

COc1ccc(C2OC3=C(Nc4ccc(Cl)cc4N3)C2=O)c(OC)c1 (configuration not stated)
inactive: [1] -9.1% | [2] -30.9% | [3] -28.1% | [4] -29.9% | [5] -42.2% | [6] -28.8%

CCCCOc1ccc(C=Nc2ccc(C)cc2)cc1
inactive: [1] -6.15% | [2] -6.2% | [3] -2.45% | [4] -8.5% | [5] 7.3% | [6] -20.7%

CCN(CC)CCOC(=O)OCCN(CC)CC
inactive: [1] -13.5% | [2] -12.1% | [3] -7.3% | [4] 4.45% | [5] 17.9% | [6] -38.8%

CSCCNC(=O)CS(=O)(=O)c1ccc(C)cc1
inactive: [1] 3.35% | [2] -11.4% | [3] 5.25% | [4] 20.2% | [5] 7.95% | [6] 17.4%

CC(=O)OC1c2ccccc2Cc2ccccc21
inactive: [1] 21.5% | [2] 26.3% | [3] 4.1% | [4] 16.6% | [5] 19.1% | [6] 13.1%

OCCN(CCO)c1nc(N(CCO)CCO)nc(N(CCO)CCO)n1
inactive: [1] 19.8% | [2] 16.4% | [3] 20.2% | [4] 31.5% | [5] 17.2% | [6] 19.6%

Fc1ccc(Oc2nc3ccccc3nc2-c2ccccc2)cc1
inactive: [1] -3.35% | [2] 4.5% | [3] -2.15% | [4] 5.55% | [5] -9.4% | [6] 25.7%

COc1cc2c(cc1OC)C1Cc3ccc(OC)c(OC)c3C[N+]1([O-])CC2 (configuration not stated)
inactive: [1] -24.9% | [2] -16.8% | [3] -6.95% | [4] 9.6% | [5] -15.6% | [6] -3.2%

CC(=O)OCC1(C)CCC(C)CO1 (configuration not stated)
inactive: [1] -21.4% | [2] -4.45% | [3] 7.8% | [4] 15.2% | [5] 1.1% | [6] 7%

Cc1cc(NC(=O)C(=O)Cc2cnc3ccccc3n2)c(S(=O)(=O)O)cc1Cl
inactive: [1] 1.45% | [2] 12.8% | [3] -2.7% | [4] -23% | [5] -11.2% | [6] -7.8%

C#[N+]CCOP(=O)(OCC1OC(n2cc(C)c(=O)[nH]c2=O)CC1N=[N+]=[N-])O[C@H]1CC[C@@]2(C)C(=CC[C@H]3[C@@H]4CC[C@H](C(C)CCCC(C)C)[C@@]4(C)CC[C@@H]32)C1 (some centres not stated)
inactive: [1] -18.8% | [2] -30.1% | [3] -24.6% | [4] 3.05% | [5] -0.35% | [6] -17.4%

CCCCCCCCC1C(CCCCCCCC(=O)N(CC)CCCOCC)C2(Cl)C(Cl)=C(Cl)C1(Cl)C2(Cl)Cl (configuration not stated)
inactive: [1] 3.45% | [2] 4.65% | [3] 13.9% | [4] -10.6% | [5] -6.35% | [6] 16.4%
